This is a sample that favours compounds with a hit; in the whole collection about 10% have one here.
HP1b binding inh: HTS for Inhibitors of HP1-beta Chromodomain Interactions with Methylated Histone Tails; Potency, µM (titrated, usually from 114 µM), inactives show top-dose activity change, negative = inhibition, hits mostly inhibitors; AID 540317, 2011; AlphaScreen HP1-beta / biotin-H3K9me3 peptide binding; Chromobox protein homolog 1 (Homo sapiens), P83916; 390,000 tested, 0.56% active; further: potency means the concentration at half of the fitted maximal effect; nearly all actives have a fitted effect of over 70% in size
Target sequence (P83916 whole entry, looked up): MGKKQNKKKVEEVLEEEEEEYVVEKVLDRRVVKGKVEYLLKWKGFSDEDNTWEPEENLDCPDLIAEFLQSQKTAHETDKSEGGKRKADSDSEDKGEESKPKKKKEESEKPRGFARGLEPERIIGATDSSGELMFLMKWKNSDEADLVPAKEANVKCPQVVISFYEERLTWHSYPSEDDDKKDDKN
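HP1-beta protein (50 nM final) preincubated 30 min at room temperature with biotinylated H3(1-18)K9me3 peptide (50 nM) in PBS pH 7.4, 0.01% Tween-20, then compound added for 30 min. AlphaScreen streptavidin donor/nickel chelate acceptor beads (10 ug/mL final), 30 min dark, luminescence read.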
Six1-Eya2 blk: qHTS Assay for Inhibitors of the Six1/Eya2 Interaction | AlphaScreen GST-Six1/His-Eya2 binding, biochemical; stronger effect = lower value | activity change, % (no concentration beside the values) | 360,000 tested, 0.56% active | AID 651725, 2012; in the data active means activity change below about -65%; inconclusive means mostly about -30% to -63%; further: on the % scale 0 is the no-effect control and ±100 the full control effect
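Compounds are tested against tagged Six1 and Eya2 proteins bridged by glutathione donor and nickel acceptor beads; after a one-hour incubation at 37 °C without light, AlphaScreen emission is recorded.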
BAZ2B block: qHTS Assay for Inhibitors of BAZ2B. 360,000 tested, 4.4% active. Bromodomain adjacent to zinc finger domain protein 2B (Homo sapiens), Q9UIF8. Potency, µM (highest dose often 114 µM), without a hit: at the top dose activity change, negative = inhibition, hits mostly inhibitors. AlphaScreen BAZ2B-H3K14Ac peptide displacement; further: potency means the concentration at half of the fitted maximal effect; on the % scale 0 is the no-effect control and ±100 the full control effect; nearly all actives have a fitted effect of over 60% in size
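Complex of BAZ2B and biotin-H3K14Ac (50 nM apiece) forms over 30 min at RT, then faces library compounds up to 110 uM for another 30 min; AlphaScreen beads added, 20 min dark incubation, luminescence read.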
CtBP-E1A blk: qHTS Assay for Inhibitors of the CtBP/E1A Interaction; CtBP / adenovirus E1A interaction (AlphaScreen); AlphaScreen GST-E1A/His-CtBP binding, 1536-well; stronger effect = lower value; activity change, % (test concentration not listed); 340,000 tested, 0.49% active; in the data active means activity change below about -65%; inconclusive means mostly about -30% to -63%; further: on the % scale 0 is the no-effect control and ±100 the full control effect
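GST-E1A and His-tagged CtBP (125 nM each as 5X stock) were preincubated with pin-transferred compound for 2 h at 37 °C in the dark, then glutathione donor and nickel acceptor beads were added for 1 h before AlphaScreen reading.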
G9a inh-1: qHTS Assay for Inhibitors of Histone Lysine Methyltransferase G9a; Histone-lysine N-methyltransferase EHMT2 (Homo sapiens), Q96KQ7; G9a H3K9 monomethylation, AlphaScreen, 2 h; Potency, µM (highest dose often 102 µM), without a hit: top-dose activity, negative = inhibition, actives largely listed as inhibitors; 350,000 tested, 8.8% active; AID 504332, 2011; further: potency means the concentration at half of the fitted maximal effect; on the % scale 0 is the no-effect control and ±100 the full control effect; nearly all actives have a fitted effect of over 75% in size
Target sequence (Q96KQ7 913-1193 limits assumed): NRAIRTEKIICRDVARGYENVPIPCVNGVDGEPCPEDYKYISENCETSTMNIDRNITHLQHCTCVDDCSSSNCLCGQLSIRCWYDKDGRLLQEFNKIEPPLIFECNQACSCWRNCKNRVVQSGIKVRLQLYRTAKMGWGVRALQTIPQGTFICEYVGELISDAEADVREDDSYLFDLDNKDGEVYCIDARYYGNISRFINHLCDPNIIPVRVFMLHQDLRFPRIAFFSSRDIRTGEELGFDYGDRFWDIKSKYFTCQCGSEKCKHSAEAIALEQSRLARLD
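Methyltransferase reactions run at room temperature for 2 h (20 nM enzyme, 500 nM biotin-H3K9 peptide, 20 uM SAM) after a 15 min compound preincubation; product detected by AlphaScreen beads and anti-H3K9me1 antibody.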
JMJD2A Tudor: qHTS Assay for Inhibitors of JMJD2A-Tudor Domain | Lysine-specific demethylase 4A (Homo sapiens), O75164 | AlphaScreen JMJD2A-Tudor / H3K4me3 peptide binding | Potency, µM (top dose mostly 114 µM), for the others: at the highest dose activity change, negative = inhibition, actives largely listed as inhibitors | 390,000 tested, 4.4% active; further: potency means the concentration at half of the fitted maximal effect; on the % scale 0 is the no-effect control and ±100 the full control effect; nearly all actives have a fitted effect of over 50% in size
JMJD2E inh: Confirmation qHTS Assay for Inhibitors of Human Jumonji Domain Containing 2E (JMJD2E). AID 2677, 2010. shares compounds with JMJD2A Tudor. Potency, µM (titrated, usually from 56.8 µM), for the others: at the highest dose activity change, negative = inhibition, actives largely listed as inhibitors. 140 tested, 93% active. Recombinant JMJD2E, FDH-coupled NADH fluorescence (FDH is formaldehyde dehydrogenase)
FDH inh: Counterscreen for JMJD2E Inhibitors: qHTS Assay for Inhibitors of Formaldehyde Dehydrogenase (FDH) | FDH enzyme assay, NADH fluorescence kinetic | shares compounds with JMJD2A Tudor | 140 tested, 10% active | Potency, µM (highest dose often 56.7 µM), without a hit: at the top dose activity, negative = inhibition, usual class: inhibitors
G9a inh-2: qHTS Assay for Inhibitors of Histone Lysine Methyltransferase G9a: Hit Confirmation; Potency, µM, usual class: inhibitors; G9a H3K9 monomethylation, AlphaScreen, 2 h; shares compounds with JMJD2A Tudor; AID 588344, 2011; 370 tested, 89% active; further: potency means the concentration at half of the fitted maximal effect; nearly all actives have a fitted effect of over 65% in size
RGS4 inh: qHTS for Inhibitors of Regulator of G Protein Signaling(RGS) 4: Hit Validation; shares compounds with JMJD2A Tudor; AID 602388, 2012; 25 tested, 80% active; Potency, µM, actives largely listed as inhibitors; RGS4 GAP activity, Transcreener GDP fluorescence polarization
Target sequence (P49798 whole entry, looked up): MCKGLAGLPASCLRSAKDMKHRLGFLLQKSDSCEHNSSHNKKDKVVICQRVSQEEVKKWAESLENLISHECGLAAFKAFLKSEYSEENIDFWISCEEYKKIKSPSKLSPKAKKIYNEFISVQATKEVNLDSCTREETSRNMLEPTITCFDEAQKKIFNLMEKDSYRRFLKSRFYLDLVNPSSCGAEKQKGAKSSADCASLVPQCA
Active calls of the source: *; ? = inconclusive; . = not tested or not shown; [ ] = another dose, or the depositor's remark. Unless noted, the call rests on the fitted dose curve; in most records, active means well fitted curve in the direction sought with a large enough effect; inconclusive means small, poorly fitted or top-dose-only effect, or another doubt; inactive means no such curve, though single readings can be large; an effect the other way counts as inactive or inconclusive.

SMILES	HP1b binding inh	Six1-Eya2 blk	BAZ2B block	CtBP-E1A blk	G9a inh-1	JMJD2A Tudor	G9a inh-2	others
COc1cccc(Nc2ncnc3sccc23)c1	39.3%	-1.4	12.8%	3.8	-7.8%	-1.4%	.
CCC(CC)N1CCN(Cc2nc3ccc([N+](=O)[O-])cc3c(=O)n2-c2ccccc2F)CC1	-16.1%	15.7	-3.0%	2.7	-21.1%	-17.6%	.
Cn1cncc1C#Cc1ccc2cc(CCCO)oc(=O)c2c1	26.1%	-2.3	-0.7%	0.9	9.4%[0.501 µM]	-25.5%	.
CCN(Cc1ccncc1)Cc1c(O)ccc2cc(Br)ccc12	?	3.8	.	19.6	2µM*	44.7µM*	2.82*	RGS4 inh=16.8*
O=C(O)c1[nH]c2ccccc2c1NS(=O)(=O)Cc1ccccc1	6.1%	1.1	-38.0%	-3.6	?	?	.
S=C(Nc1ccccn1)NC1CCCC1	26.4%	1.9	-23.5%	8.5	0.355µM*	-18.1%	3.17*
COc1ccc(S(=O)(=O)N(CC(=O)NCCSc2ccccc2)c2ccc(Cl)cc2)cc1	17.7%	.	1.5%	.	-26.7%[59 µM]	-1.7%	.
COc1ccc(-n2ccn(CC(=O)NCc3ccc(C)cc3)c(=O)c2=O)cc1OC	22.4%	.	3.1%	.	-31.3%[59 µM]	-15.5%	.
COc1cc(NC(=O)CN(C)Cc2ccc(OC(F)F)cc2)c(C)cc1[N+](=O)[O-]	5.3%	4.7	4.1%	10.2	?	-26.0%	.
COc1ccc(C(=O)/C=C/Nc2ccc(S(=O)(=O)Nc3cccc(C(C)=O)c3)cc2)cc1	25.9%	-13.0	2.7%	-10.4	?	-1.4%	.
CCCSc1nnc(-c2cccc(S(=O)(=O)N(C)C)c2)n1-c1cc(OC)ccc1OC	9.3%	-2.1	-3.3%	-2.9	3.6%[59 µM]	-15.5%	.
CC(C)c1ccc(S(=O)(=O)N2CCC(n3c(C(F)(F)F)nc4cccnc43)CC2)cc1	16.1%	.	-15.6%	.	1.2%[59 µM]	-25.6%	.
Cc1ccc2nc(N)[nH]c(=O)c2c1Sc1ccncc1	.	.	.	.	?	.	11.5*
COc1ccc2[nH]c(-c3cccc(F)c3)cc(=O)c2c1	30.2%	5.8	-5.5%	4.8	?	-20.0%	.
COc1ccc(C)cc1NC(=O)C(NCC(O)c1ccccc1)c1ccccc1 (configuration not stated)	?	0.0	22.4µM*	.	2.82µM*	10µM*	14.2*
CSc1cccc(NC(=O)N2CCN(S(=O)(=O)c3ccc4c(ccn4C)c3)CC2)c1	6.6%[57 µM]	.	-10.4%	.	1.2%[59 µM]	-29.7%	.
Oc1ccc(CNc2ccccc2)c2cccnc12	?	-89.3*	31.6µM*	-93.6*	1.26µM*	79.4µM*	.	JMJD2E inh=2µM*;FDH inh=-21.3%
COc1ccc(C(=O)c2sc(Nc3cccc(OC)c3)c(C(=O)Nc3cccc(C)c3C)c2N)cc1	-10.5%	-12.8	-39.0%	?	?	?	4.48*
COc1cccc(NC(=O)CNC(=O)c2ccc([N+](=O)[O-])cc2)c1	32.4%	-2.2	-9.2%	2.3	-1.7%	1.4%	.
COc1ccc(NS(=O)(=O)c2cccc(C(=O)NNC(=O)c3ccccc3OC)c2)cc1	36.8%	-6.4	2.8%	-0.3	7.6%	-13.1%	.
COc1ccc(/C=C2\SC(=S)N(CCC(=O)N3CCOCC3)C2=O)cc1	4.3%	-12.5	14.2%	-0.1	43.2%[12.7 µM]	-12.9%	.
Cc1c(C)n(Cc2ccccc2)c2ccc(C(=O)OCCN(C)C)cc12	?	?	22.4µM*	-23.2	?	56.2µM*	32.4*
O=C(CSc1ccccc1)N1CCc2ccccc21	54.8%	5.2	7.8%	7.8	39.5%[59 µM]	19.2%	.
Cc1ccc(-c2noc(CNC(=O)c3ccccc3)n2)cc1	5.6%	.	-0.2%	.	0.7%[59 µM]	-13.9%	.
COc1ccc(O)c(CNc2ccccc2F)c1	2.5%	-12.6	.	.	?	-29.0%	28.3*
SMILES	HP1b binding inh	Six1-Eya2 blk	BAZ2B block	CtBP-E1A blk	G9a inh-1	JMJD2A Tudor	G9a inh-2	others
CCN(CC)c1ccc(NC(=O)Cn2nnc(-c3cccc(OC)c3OC)n2)c(C)c1	35.2%	-0.6	-0.5%	-8.3	0.708µM*	-2.2%	7.08*
Cc1ccccc1NCc1ccc(O)c2ncccc12	?	-90.7*	50.1µM*	-94.7*	1.12µM*	28.2µM*	.	JMJD2E inh=1.41µM*;FDH inh=-13.4%
OCCCCNc1cccc2ccccc12	-20.0%	-11.9	?	-8.6	?	?	5.62*
CCN1CCN(c2ccc(NC(=O)c3cc4ccccc4cc3OC)cc2C)CC1	18.0%	3.5	-37.5%	16.5	?	-32.2%	3.17*
Cc1ccc(S(=O)(=O)Nc2cccc(NC(=O)CN3CCCCC3)c2)cc1	?	8.8	?	0.3	?	?	2.83*
COCCCNC(=O)Nc1cc(C(=O)NCc2ccc(OC)cc2)ccc1N1CCCC1	25.3%	.	-20.2%	.	-8.0%[59 µM]	-13.9%	.
CCc1ccc(C2CC(=O)c3c([nH]c(C(=O)OCC4CCCCC4)c3C)C2)cc1 (configuration not stated)	29.8%	.	4.2%	.	0.1%[59 µM]	-11.6%	.
Cc1ccc(NC(=O)CSc2nc3ccc(NC(=O)c4cccs4)cc3s2)c(C)c1	31.7%	.	-7.3%	.	-22.9%[59 µM]	-5.6%	.
CCN(CC)c1ccc(NC(=O)CN2CCN(CC(=O)Nc3ccc(F)cc3)CC2)cc1	?	-29.8	?	-29.4	2.24µM*	?	2.82*
CCN(CC)c1ccc(NC(=O)COC(=O)CCC(=O)c2ccc(F)cc2)cc1	-21.3%	?	?	?	1.58µM*	-35.1%	1.59*

Source: PubChem BioAssay (National Center for Advancing Translational Sciences (NCATS))
